Assay outcomes deposited in PubChem by National Center for Advancing Translational Sciences (NCATS).
JMJD2E inh – blocks human JMJD2E demethylase activity | Potency, µM (highest dose often 57.1 µM), without a hit: top-dose activity change, negative = inhibition, most hits filed as inhibitors | AID 2147 | 230,000 tested, 1.6% active | B2RXH2 | JMJD2E catalytic domain, FDH-coupled NADH fluorescence (FDH is formaldehyde dehydrogenase);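 further: 0% = wells with enzyme and -100% = buffer wells without enzyme; nearly all actives have a fitted effect of over 50% in size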
Tau fibril ThT – inhibitors of human tau fibril formation, thioflavin T binding; P10636; recombinant tau K18 P301L, heparin-induced fibrillization, ThT fluorescence; Potency, µM (top dose mostly 57.4 µM), for the others: at the top dose activity, negative = inhibition, usual class: inhibitors; 270,000 tested, 2.1% active; AID 1460; further: nearly all actives have a fitted effect of over 55% in size
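Heparin-induced fibrillization of the P301L-mutant K18 repeat-domain fragment of human tau was followed by ThT binding in quantitative high-throughput format.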
HPGD block – HPGD (human) dehydrogenase inhibition | 150,000 tested, 4.3% active | P15428 | purified HPGD, NADH fluorescence kinetic, PGE2 substrate | Potency, µM, inactives show at the top dose activity change, negative = inhibition, usual class: inhibitors; active means well fitted inhibition curve with a large enough effect, not every such curve was filed as active; inconclusive means small, poorly fitted or top-dose-only effect, or another doubt; inactive means no such curve, though single readings can be large or run the other way
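20 nM HPGD preincubated 15 min at room temperature with compound in 50 mM Tris-HCl pH 8, 0.01% Tween 20. Started with 1 mM NAD+ and 30 uM prostaglandin E2; NADH fluorescence (360/450 nm) read 5 times over 30-s intervals, last minus first.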
Tau fibril FP – inhibitors of human tau fibril formation; P10636; K18 P301L tau heparin fibrillization, Alexa594 FP, 6 h; Potency, µM (top dose mostly 57.7 µM), inactives show at the highest dose activity, negative = inhibition, most hits filed as inhibitors; 280,000 tested, 0.39% active; AID 1468; further: nearly all actives have a fitted effect of over 55% in size
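Quantitative HTS format: compounds meet 15 uM recombinant K18 P301L tau and Alexa 594-tau tracer in 100 mM sodium acetate pH 7; 20 uM heparin triggers fibrillization at 37 C over 6 hr; FP gives the signal.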
Tau fluor counter – counter-screen for tau fibril formation inhibitors; 280,000 tested, 0.93% active; Potency, µM (highest dose often 57.7 µM), for the others: top-dose activity change, negative = decrease; tau K18 P301L (four-repeat tau fragment) Alexa594 fluorescence, heparin fibrillization; further: nearly all actives have a fitted effect of over 55% in size
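Human K18 P301L tau (15 uM unlabeled plus 0.24 uM Alexa 594-labeled, final) in 100 mM sodium acetate pH 7 was mixed with compound and 20 uM heparin and incubated 6 hr at 37 C.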
ALDH1A1 inh – blocks purified human ALDH1A1 activity; 220,000 tested, 7.3% active; Potency, µM (highest dose often 75.3 µM), for the others: at the top dose activity, negative = inhibition, most hits filed as inhibitors; P00352; AID 1030; Purified ALDH1A1, NADH fluorescence, propionaldehyde substrate; active means well fitted inhibition curve with a large enough effect, not every such curve was filed as active; inconclusive means small, poorly fitted or top-dose-only effect, or another doubt; inactive means no such curve, though single readings can be large or run the other way;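 further: plate controls were no enzyme wells and a reference inhibitor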
Target sequence (P00352 whole entry, looked up): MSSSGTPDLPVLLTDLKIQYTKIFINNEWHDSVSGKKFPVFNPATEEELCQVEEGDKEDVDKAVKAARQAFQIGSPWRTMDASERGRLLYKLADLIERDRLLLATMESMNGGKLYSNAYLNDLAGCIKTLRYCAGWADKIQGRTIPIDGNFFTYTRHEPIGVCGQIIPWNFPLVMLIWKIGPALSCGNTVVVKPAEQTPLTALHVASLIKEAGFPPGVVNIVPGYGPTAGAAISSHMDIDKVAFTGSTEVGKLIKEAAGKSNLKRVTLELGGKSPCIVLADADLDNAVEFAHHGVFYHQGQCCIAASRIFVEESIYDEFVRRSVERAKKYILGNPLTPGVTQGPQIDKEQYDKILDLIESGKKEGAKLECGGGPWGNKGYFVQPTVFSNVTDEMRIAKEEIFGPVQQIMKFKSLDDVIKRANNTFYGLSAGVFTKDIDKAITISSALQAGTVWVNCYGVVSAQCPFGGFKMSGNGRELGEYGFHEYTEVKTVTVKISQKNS
The depositor's hits bear a star; ? = inconclusive; · = not tested or not shown; [ ] = another dose, or the depositor's remark. Shown are actives, neighbours in structure and some others; about 9.9% of the full set was active somewhere. Unless noted, the call rests on the fitted dose curve; in most records, active means well fitted curve in the direction sought with a large enough effect; inconclusive means small, poorly fitted or top-dose-only effect, or another doubt; inactive means no such curve, though single readings can be large; an effect the other way counts as inactive or inconclusive. Unless noted, on the % scale 0 is the no-effect control and ±100 the full control effect; potency means the concentration at half of the fitted maximal effect.

SMILES | JMJD2E inh | Tau fibril ThT | HPGD block | Tau fibril FP | Tau fluor counter | ALDH1A1 inh
O=C(O)Cc1ccccc1 | · | 4% | -1% | 1% | 3% | -5%
CCOP(=O)(OCC)C(NC(=O)c1cccc([N+](=O)[O-])c1)C(Cl)(Cl)Cl (configuration not stated) | 11% | · | · | 3% | -5% | ·
O=C(CNC(=O)c1ccc(Br)cc1)NCC(=O)OCC(=O)c1ccc([N+](=O)[O-])cc1 | 7% | 28µM* | -8% | ? | -25% | 1µM*
C=CCSc1nnc(NC(=O)c2ccc(Cl)nc2)s1 | ? | -13% | 28µM* | 6% | -6% | ?
Cc1ccccc1CN1CCN(c2ccc(Cl)cc2)CC1 | 22µM* | -8% | -4% | 13% | -2% | -15%
O=C(O)c1ccccc1S | -6% | ? | -7% | -14% | -12% | -9%
[Cl][Pd][Cl].[S-]C1=C2N=CN[C-]2[NH+]=C[N-]1.[S-]c1ncnc2[nH]cnc12 | · | · | 1% | · | · | -11%[13.5 µM]
O=C(c1sc2ccccc2c1Cl)N1CCC2(CC1)OCCO2 | 4% | 9% | 14µM* | 0% | 7% | 10µM*
CCC1(CCSC(=N)N)C(=O)NC(=O)NC1=O | · | · | -5% | · | · | -1%[13.5 µM]
COc1cccc2c1C(=O)c1c(O)c3c(c(O)c1C2=O)C[C@](O)(/C(C)=N\O)C[C@@H]3O[C@H]1C[C@H](N)[C@@H](O)[C@H](C)O1 | · | · | -7% | · | · | -8%[13.5 µM]
O=C(c1c[nH]c(C(=O)C(Cl)(Cl)Cl)c1)c1ccccc1Cl | -3% | 1% | 14µM* | 5% | 2% | ?
CS(=O)(=O)O[C@H]1CN2CCC1CC2 | · | · | -1% | · | · | -1%[13.5 µM]
N#CC1(O)CCCCC1 | · | · | -5% | · | · | 28µM*
CCOc1ccc(CCNC(=O)c2cc3c(-c4cccc(OC)c4)nn(C)c3s2)cc1OCC | · | ? | · | -18% | ? | ·
CCC(C)N1C(=O)/C(=C\c2cnc(N(C)C)nc2)C(=O)NC1=S (configuration not stated) | -13% | ? | · | -8% | -6% | -9%
N#CC(C#N)=Cc1ccc(C=C(C#N)C#N)cc1 | 16µM* | 20µM* | · | ? | -21% | 0.35µM*
O=C(CNC(=O)c1ccccc1)NCC(=O)OCC(=O)c1ccc([N+](=O)[O-])cc1 | -12% | ? | -6% | ? | -17% | 0.89µM*
COc1ccc2nc(NC(=O)c3nc(S(=O)(=O)Cc4cccc(C)c4)ncc3Cl)sc2c1 | · | 14µM* | · | -10% | ? | ·
O=C(CCCCCCCCCCC(=O)NCc1cccnc1)NCc1cccnc1 | 4% | ? | · | 4% | -17% | ·
CN1CC[C@@]2(C)c3cc(O)ccc3N(C)[C@@H]12 | 6.3µM* | 14µM* | 11% | 20µM* | ? | -4%
CC(C)(Cl)Cl | · | · | 0% | · | · | 3%
COc1cc(=O)[nH]c(SCc2c(F)c(F)c(F)c(F)c2F)n1 | 7% | 1% | 16µM* | 0% | 0% | -2%
C#CCN1C(=O)C2(C(C#N)=C(N)OC(C)=C2C(=O)OCc2ccccc2)c2ccccc21 (configuration not stated) | 3% | -18% | -15% | 1% | -19% | 0.79µM*
Nc1nc(/C(=C/CC(=O)O)C(=O)NC2C(=O)N3C(C(=O)O)=CCSC23)cs1 (configuration not stated) | ? | -22% | -21% | ? | -18% | ?
CCOc1ccc(Nc2c(S(=O)(=O)c3ccc(C)cc3)cnc3ccc(F)cc23)cc1 | · | ? | · | -5% | -24% | ·
